This is a sample that favours compounds with a hit; in the whole collection about 1.3% have one here.
Sa ugtP lethal – growth inhibition of ugtP-null S. aureus, primary screen, RN4220 ugtP deletion, OD600; 16 h; growth inhibition, % (test concentration not listed); 330,000 compounds, 0.54% hits; in the data active = growth inhibition above about 68%;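 note: plate controls were untreated wells for no effect and antibiotic for full effect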
CCHFV vOTU inh – CCHFV vOTU protease inhibitors, primary screen, biochemical, Pep-AMC substrate, fluorescence; 370,000 compounds, 0.55% hits; AID 651958, 2012; Crimean-Congo hemorrhagic fever virus L polyprotein viral ovarian tumor (vOTU) protease …; inhibition, % at 11.5 µM; in the data active = inhibition above about 30%; note: 0% = vehicle wells with enzyme and 100% = no enzyme wells
Sa RN4220 lethal – growth inhibition of S. aureus RN4220, primary screen, OD600; 16 h; inhibition, % (no concentration beside the values); 330,000 compounds, 0.33% hits; AID 1259311, 2017; in the data active = inhibition above about 85%;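 note: plate controls were untreated cells for no effect and reference antibiotic for full effect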
3CLpro inhibitor – SARS-CoV 3CLpro protease inhibitors, primary screen, biochemical, quenched FRET; 290,000 compounds, 0.14% hits; recombinant SARS-CoV 3CLpro, quenched FRET peptide cleavage; Replicase polyprotein 1ab (Severe acute respiratory syndrome coronavirus), P0C6X7; AID 1706, 2009; inhibition, % at 6 µM; in the data active = inhibition above about 12%
Mtb bLac sens – beta-lactam sensitization of Mtb H37Rv, H37Rv | AID 434955, 2010 | inhibition, % at 25 µM | 330,000 compounds, 0.27% hits | M. tuberculosis H37Rv growth with meropenem, percent inhibition; call rule not given here;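 note: growth measured after seven days incubation then overnight dye step; 0% = bacteria only wells and 100% = bacteria with antibiotic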
MazEF act – activators of E. coli MazEF toxin-antitoxin RNase, primary screen, biochemical, fluorescence, uHTS. 350,000 compounds, 0.32% hits. FAM/BHQ RNA-DNA oligo cleavage fluorescence, 5 h. AID 504720, 2011. activation, % at 20 µM. Endoribonuclease toxin MazF (Escherichia coli (strain K12)), P0AE70; in the data active = activation above about 50%
Target sequence (P0AE70 whole entry, looked up): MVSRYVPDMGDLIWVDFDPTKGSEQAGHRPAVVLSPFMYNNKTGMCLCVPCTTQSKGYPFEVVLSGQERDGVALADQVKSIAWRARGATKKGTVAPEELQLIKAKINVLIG
* marks the source's active call; other numbers are inactive results; . = not tested or not shown.

SMILES | Sa ugtP lethal | CCHFV vOTU inh | Sa RN4220 lethal | 3CLpro inhibitor | Mtb bLac sens | MazEF act
O=C(c1ccccc1)N1CCN(C2CCCCC2)CC1 | -3 | -7 | -14 | 0 | -14 | 4
Cc1ccccc1Oc1cc(-n2ncc(Cl)c(Cl)c2=O)ncn1 | 92* | 0 | 58 | -5 | 101 | 3
CC(C)COC(=O)c1cccc2c1-c1ccccc1C2=NO | 96* | . | -4 | . | . | .
Cc1cc(C)cc(N=c2c([N+](=O)[O-])nn(-c3cccc(Cl)c3)n2O)c1 | 84 | 4 | 88* | -2 | 100 | 7
CC(=O)N1c2ccc(F)c(F)c2CC1C (configuration not stated) | 9 | . | 9 | . | . | .
CCOc1ccc(NC(=O)Nc2cc(OCC(F)(F)F)cc(OCC(F)(F)F)c2)cc1 | -42 | 12 | -4 | 2 | 3 | 6
CCCCCCSc1ccc(C2N[C@@](CC(C)C)(C(=O)OC)C3C(=O)N(CC)C(=O)C23)cc1 (some centres not stated) | 2 | . | -8 | . | . | .
O=c1c2ccccc2c(-c2ccccc2)nn1Cc1c(Cl)cccc1Cl | 96* | -3 | -13 | 1 | 15 | -7
COC(=O)[C@]12C[C@H](CC(=O)NCCc3ccccc3OC)C(=O)N(CCc3ccc(OC)c(OC)c3)C1=C[C@H](C(C)C)O[C@@H]2C1CC1 | . | 14 | . | . | . | .
CCCCCc1ccc(OCCOCCn2c[n+](C)c3ccccc32)c(CCCCC)c1 | 101* | . | 100* | 3 | . | -7
O=C(NCCN1CCN(c2ccccc2)CC1)c1ccc2c(c1)[nH]c(=S)n1c3ccccc3nc21 | 11 | -7 | -10 | -1 | -2 | -7
CC(=NOC(=O)c1ccccc1)c1c(C)nc2cc(C)ccn12 | 10 | . | 6 | . | . | .
O=c1c(O)c(-c2ccc(O)c(O)c2)oc2cc(O)ccc12 | . | -14 | . | . | . | 58*
N#CCCn1c(-c2nonc2NC(=O)c2ccccc2Cl)nc2ccccc21 | 7 | 7 | 2 | -2 | 2 | 81*
COc1ccc(C(=O)NNC(=S)NC(=O)c2ccc(Cl)cc2)cc1 | 80 | -11 | 75 | . | 96 | 4
NC1=NCC(Cc2ccc(O)cc2)N1CCCCC1CCCCC1 (configuration not stated) | 100* | . | 101* | . | . | .
Cn1nc(C(F)(F)F)cc1-c1ccc(/C=C(\C#N)C(=O)c2ccccc2)s1 | . | 5 | . | 4 | 6 | 782*
COC(=O)NN=Cc1ccc(OC/C=C/c2ccccc2)c(OC)c1 | 6 | . | 2 | . | . | .
COc1cccc(C=NNc2ccc([N+](=O)[O-])cn2)c1O | 48 | . | 14 | . | . | .
O=C(CCCC(=O)Nc1cccc(Br)c1)NN=Cc1cc([N+](=O)[O-])ccc1O | 79 | . | 88* | . | . | .
O=C(CN1CCN(Cc2ccccc2)CC1)NN=Cc1c[nH]c2ccccc12 | 1 | . | 4 | . | . | .
CCN1C(=O)/C(=C2\C=Cc3cc(C)ccc3N2CC)OC1=S | . | -6 | . | 3 | 1 | 114*
COC1=C(c2ccccc2)C(=O)c2ccccc2C1=O | 57 | 22 | 57 | -2 | 4 | -12
CCCCCC(=O)NC(=S)Nc1ccc(N2CCOCC2)cc1 | 91* | 1 | 1 | -1 | 41 | -12
CCOc1ccc(N2CSC3=C(C#N)C(c4ccco4)CC(=O)N3C2)cc1 (configuration not stated) | 6 | 23 | 0 | 4 | 99 | -2
SMILES | Sa ugtP lethal | CCHFV vOTU inh | Sa RN4220 lethal | 3CLpro inhibitor | Mtb bLac sens | MazEF act
CN(C)S(=O)(=O)c1ccc(C(=O)Nc2nnc(-c3cccs3)o2)cc1 | -11 | 10 | 17 | -3 | 89 | 2
Cc1ccc(NC(=O)c2ccc(NCCc3ccccc3)c([N+](=O)[O-])c2)cc1F | -4 | 2 | 1 | -1 | -4 | 50
Cc1cccc(N2C(=O)c3cccc4c(N(C)CCO)ccc(c34)C2=O)c1 | -4 | . | 1 | -1 | -1 | 78*
O=S(=O)(c1ccccc1)N1CCN(c2ncnc3scc(-c4ccccc4)c23)CC1 | 98* | 1 | 96* | -3 | 4 | 7
Cc1[nH]c2ccccc2c1/C=C(\C#N)C(=O)NCc1ccccc1 | -3 | 20 | 7 | 1 | -2 | 106*
O=C(O)c1ccccc1-c1ccc(/C=C/c2cc(C(F)(F)F)[nH]c(=O)n2)o1 | 2 | -2 | 3 | -28 | . | 745*
CCOc1cc(N(CC)CC)ccc1/C=C(/C#N)c1nc2ccccc2[nH]1 | -18 | -2 | 22 | -14 | 9 | 132*
CCOc1ccc(C=NNC(=O)Cc2ccccc2)cc1CN1CC2CC(C1)c1cccc(=O)n1C2 (configuration not stated) | -2 | . | 2 | . | . | .
COc1ccc(C(=O)/C(C#N)=N/Nc2ccccc2[N+](=O)[O-])cc1 | . | 5 | . | 2 | 8 | -3
CCN1C(=O)C2C(c3ccc(-c4cccc(Cl)c4)c(OC)c3)N3CCCC[C@@]3(C(=O)OC)C2C1=O (some centres not stated) | -2 | . | -2 | . | . | .
COc1ccc(/C=C/c2cc(-c3ccc(C)cc3)o[n+]2C)cc1 | 100* | -1 | 96* | 0 | 100 | 21
CCC(C)N1C(=O)/C(=C/c2c(NCCCOC(C)C)nc3c(C)cccn3c2=O)SC1=S (configuration not stated) | -19 | -5 | 7 | 0 | 8 | -276
Cc1ccc(CSc2nc3ccsc3c(=O)n2Cc2ccccn2)cc1 | 87* | 1 | -10 | 6 | 0 | 6
Cc1ccc(-c2nc3c(Cl)cc(Cl)cc3c(=O)n2O)cc1 | 99* | 5 | 99* | 9 | 73 | -13
CCSC1=N/C(=C\c2ccc3c(c2)OCO3)C(=O)S1 | 15 | 6 | 19 | 2 | 7 | -2
CN1/C(=C/c2cc[n+](C)c3ccccc23)C=Cc2ccccc21 | 96* | . | 100* | 0 | . | 9
COc1cc(C(=O)NCC(=O)NN=C/C(C)=C\c2ccccc2)cc(OC)c1OC | -4 | . | 1 | . | . | .
CCC=CC(=O)N1CC2(CC(c3cccc(NC(=O)CC)c3)=NO2)CC1C(N)=O (configuration not stated) | 1 | . | 2 | . | . | .
CC(C)c1ccc(OCC(=O)Nc2cccc3c2CCCC3)cc1 | 96* | 6 | 15 | 1 | -2 | -2
COC(=O)[C@]12C[C@H](CC(=O)NCc3ccccc3)C(=O)N(Cc3ccco3)C1=C[C@H](C(C)(C)C)O[C@@H]2C | . | 16 | . | . | . | .
CC(=O)C(Cl)C(=O)Nc1ccccc1 (configuration not stated) | 2 | 0 | 6 | 0 | . | 1
COc1ccc(C(C)=NNC(=O)c2nc(C)cc(C)n2)cc1 | 10 | . | 6 | . | . | .

Bioassay records: PubChem BioAssay, several laboratories
